In PubChem BioAssay (NCATS):
Inconclusive results are not listed. Unless noted, calls follow the shape of the dose curve; as a rule, active = well fitted curve in either direction with a large enough effect (not every such curve was filed as active); inconclusive = small, poorly fitted or top-dose-only effect, or another doubt; inactive = flat fitted curve, though single readings scatter.

Key:
[1] = AP1 Signaling Pathway (AID 357); settings: ME-180 AP-1-bla reporter, EGF-induced, beta-lactamase ratio, 5 h; at 17.2 µM (top of the series) unless noted; also: % is scaled to controls: 0 for no effect and ±100 for the full control effect
Outline: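 ME-180 cells with beta-lactamase reporter under AP-1 response element, stimulated with EC50 EGF; compounds tested in titration series, 5 h at 37 °C. CCF4 substrate added 2.5 h at room temperature; 460/530 nm emission ratio gave %activity and AC50.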

[2] = NFAT Signaling Pathway (AID 444); settings: Jurkat NFAT-bla M1, carbachol, beta-lactamase ratio, 5 h; at 17.2 µM (top of the series) unless noted;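 also: carbachol stimulus at about its EC50 of 1 µM final; % is scaled to controls: 0 for no effect and ±100 for the full control effect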
Outline: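 Jurkat cells carrying an NFAT-driven β-lactamase reporter and co-transfected muscarinic M1 receptor were treated with compound plus carbachol (1 uM final, an EC50 level) for 5 h at 37 °C. CCF4 loading followed for 1 h at RT; 460/530 nm ratio gave %activity.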

[3] = Stat Signaling Pathway (AID 446); settings: ME-180 SIE beta-lactamase reporter, IL-6 stimulated, 5 h; at 17.2 µM (top of the series) unless noted;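 also: ME-180 cervical cancer cells given 40 pM IL-6 alongside compound; SIE-controlled beta-lactamase reporter measured as 460/530 nm FRET emission ratio; % is scaled to controls: 0 for no effect and ±100 for the full control effect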
Outline: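 Screening format detects activators and inhibitors alike: ME-180 SIE-bla cells stimulated at 40 pM IL-6 for 5 hrs with compound, then dual-emission beta-lactamase read at 405 nm excitation.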

[4] = biological target: Glucocorticoid receptor (Homo sapiens) (UniProt P04150); experiment: GR-GFP Redistribution (AID 450;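 active = compounds whose dose series gives a full or clear partial fitted curve of increased nuclear translocation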; also: potency is read from the fitted curve at half-maximal effect)
Sequence of Glucocorticoid receptor (Homo sapiens) (P04150 whole entry, looked up): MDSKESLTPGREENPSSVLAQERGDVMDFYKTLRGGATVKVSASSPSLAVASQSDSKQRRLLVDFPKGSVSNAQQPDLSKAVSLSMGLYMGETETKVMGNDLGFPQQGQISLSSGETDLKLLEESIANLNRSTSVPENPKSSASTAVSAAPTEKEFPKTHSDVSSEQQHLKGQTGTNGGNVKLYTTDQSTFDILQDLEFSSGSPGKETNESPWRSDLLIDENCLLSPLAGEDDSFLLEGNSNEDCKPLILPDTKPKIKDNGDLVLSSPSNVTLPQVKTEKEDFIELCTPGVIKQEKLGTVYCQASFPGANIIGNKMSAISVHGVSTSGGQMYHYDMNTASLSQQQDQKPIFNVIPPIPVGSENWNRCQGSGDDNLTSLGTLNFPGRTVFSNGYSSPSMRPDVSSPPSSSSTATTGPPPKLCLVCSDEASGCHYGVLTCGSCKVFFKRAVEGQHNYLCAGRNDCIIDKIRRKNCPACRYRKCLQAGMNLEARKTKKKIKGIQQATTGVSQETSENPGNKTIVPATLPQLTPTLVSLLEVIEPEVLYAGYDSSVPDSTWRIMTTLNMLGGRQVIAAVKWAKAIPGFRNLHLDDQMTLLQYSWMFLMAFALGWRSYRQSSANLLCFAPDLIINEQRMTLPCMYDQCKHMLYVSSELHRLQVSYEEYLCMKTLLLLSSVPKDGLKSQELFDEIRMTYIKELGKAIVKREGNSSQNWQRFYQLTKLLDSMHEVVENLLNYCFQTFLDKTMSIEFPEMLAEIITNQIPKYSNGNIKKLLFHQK

Cc1nc2c(o1)CCc1ccccc1C2O (configuration not stated)
inactive: activity change, negative = inhibition [1] 8.51% | activity change, negative = inhibition [2] 3.41% | activity, negative = inhibition [3] 5.73% | Potency [4] > 20.6 µM

CCCCCOc1ccc(C(=O)NCC(=O)NCC(=O)OCC)cc1
inactive: activity change, negative = inhibition [1] -2.64% | activity change, negative = inhibition [2] -2.75% | activity, negative = inhibition [3] -0.468% | Potency [4] > 20.6 µM

COC(=O)C(NC(=O)c1ccc(F)cc1)(Nc1nc(C)cs1)C(F)(F)F (configuration not stated)
inactive: activity change, negative = inhibition [1] -0.49% | activity change, negative = inhibition [2] -21.1% | activity, negative = inhibition [3] -10.7% | Potency [4] > 20.6 µM

S=c1[nH]nc(-c2ccco2)n1C1CCCCC1
inactive: activity change, negative = inhibition [1] -7.16% | activity change, negative = inhibition [2] 12.4% | activity, negative = inhibition [3] 1.34% | Potency [4] > 20.6 µM

CCSc1nnc(N(CCC#N)CCC#N)s1
inactive: activity change, negative = inhibition [1] 8.14% | activity change, negative = inhibition [2] -7.48% | activity, negative = inhibition [3] -1.67% | Potency [4] > 20.6 µM

Cc1c(C(Nc2ccccn2)c2ccccc2)c(=O)n(-c2ccccc2)n1C (configuration not stated)
inactive: activity change, negative = inhibition [1] -3.17% | activity change, negative = inhibition [2] 2.74% | activity, negative = inhibition [3] 8.77% | Potency [4] > 20.6 µM

COC(=O)c1cc(OC)c(OC)cc1N
inactive: activity change, negative = inhibition [1] 0.8% | activity change, negative = inhibition [2] 0.905% | activity, negative = inhibition [3] -0.00836% | Potency [4] > 20.6 µM

CCOC(=O)CC1=C(C(=O)OCC)C(c2cc(OC)c(OC)cc2OC)C(C#N)=C(N)O1 (configuration not stated)
inactive: activity change, negative = inhibition [1] 0.567% | activity change, negative = inhibition [2] -1.8% | activity, negative = inhibition [3] 10.5% | Potency [4] > 20.6 µM

Cc1nc(NCCCO)c(C#N)c2c1COC(C)(C)C2
inactive: activity change, negative = inhibition [1] -14.2% | activity change, negative = inhibition [2] 1.02% | activity, negative = inhibition [3] 1.39% | Potency [4] > 20.6 µM

Cc1ccc(N(CN2C(=O)NC(C)(C)C2=O)CN2C(=O)NC(C)(C)C2=O)cc1
inactive: activity change, negative = inhibition [1] 5% | activity change, negative = inhibition [2] 15.5% | activity, negative = inhibition [3] 5.53% | Potency [4] > 20.6 µM

C=CCc1c(C)c(C#N)c2nc3ccccc3n2c1N1CCN(C)CC1
inactive: activity change, negative = inhibition [1] -17.1% | activity change, negative = inhibition [2] 4.5% | activity, negative = inhibition [3] 3.98% | Potency [4] > 20.6 µM

Cc1cc(=O)oc(C)c1C(=O)n1nc(C)c2c1C[C@@H]1[C@H]2C1(C)C
inactive: activity change, negative = inhibition [1] -2.2% | activity change, negative = inhibition [2] -1.13% | activity, negative = inhibition [3] -1.83% | Potency [4] > 20.6 µM

N#Cc1c(N)sc(=S)c2c1CCCCC2
inactive: activity change, negative = inhibition [1] 10.8% | activity change, negative = inhibition [2] -12.9% | activity, negative = inhibition [3] -20.4% | Potency [4] > 20.6 µM

COc1ccccc1C1(CC(=O)N2CCOCC2)CCOC(C(C)C)C1 (configuration not stated)
inactive: activity change, negative = inhibition [1] 3.63% | activity change, negative = inhibition [2] 13.2% | activity, negative = inhibition [3] -0.0907% | Potency [4] > 20.6 µM

Cc1cc2c(c(=O)o1)C(CC(C)C)C(C#N)=C(N)O2 (configuration not stated)
inactive: activity change, negative = inhibition [1] 14.1% | activity change, negative = inhibition [2] 4.64% | activity, negative = inhibition [3] 1.38% | Potency [4] > 20.6 µM

C/C=C/c1ccccc1OCc1ccc(C(=O)O)o1
inactive: activity change, negative = inhibition [1] -6.57% | activity change, negative = inhibition [2] -2.78% | activity, negative = inhibition [3] -2.17% | Potency [4] > 20.6 µM

CCOC(=O)c1c(C)[nH]sc1=S
inactive: activity change, negative = inhibition [1] 4.4% | activity change, negative = inhibition [2] -1.05% | activity, negative = inhibition [3] -4.25% | Potency [4] > 20.6 µM

CCCCSc1nc(O)c(C2OC(=O)c3c2ccc(OC)c3OC)c(=O)n1C (configuration not stated)
inactive: activity change, negative = inhibition [1] -4.1% | activity change, negative = inhibition [2] 1.82% | activity, negative = inhibition [3] -7.44% | Potency [4] > 20.6 µM
